# Measured values published in the supplement of paper PMC4022240.
# ± gives the standard deviation.
# B1: H4 8-19 K G L G K G G A K Rcit H R K (peptide)
# chain: KGLGKGGAKRHRK
# B2: H4 8-19 K G L G K G G A Kac Rme2s H R K (peptide)
# chain: KGLGKGGAKRHRK
# B3: H4 16-28 K R H Rcit Kme2 V L R D N I Q G (peptide)
# chain: KRHRKVLRDNIQG
# B4: H4 8-19 K G L G K G G A K Rme2a H R K (peptide)
# chain: KGLGKGGAKRHRK
# B5: H4 8-19 K G L G K G G A Kac Rme2a H R K (peptide)
# chain: KGLGKGGAKRHRK
# B6: H4 8-19 K G L G K G G A Kac Rcit H R K (peptide)
# chain: KGLGKGGAKRHRK
# Legend:
# Test in all cases: peptide microarray binding signal (635 nm), min-max normalized on array (fraction of array maximum); higher = stronger binding
# [1] = target: T1, HaloTag-ATRX ADD domain (163-292)
# T1 chain: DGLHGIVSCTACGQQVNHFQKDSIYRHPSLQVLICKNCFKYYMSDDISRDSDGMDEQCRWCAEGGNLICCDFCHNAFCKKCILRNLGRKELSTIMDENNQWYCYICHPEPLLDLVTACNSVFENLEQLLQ
# How it was run: (§1)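 Arrays carried histone 13-mer peptide–cellulose conjugates printed in triplicate on nitrocellulose alongside a Cy3 tracer. After overnight blocking at 4°C, they were incubated for 1 h at 4°C with biotin-labelled HaloTag reader fusions (10 nM to 1 μM) plus streptavidin-Alexa Fluor 647, or with rabbit histone antibodies (1:10,000 to 1:2,000) plus anti-rabbit Alexa 647. Scanning on an Axon GenePix 4000B used 635 nm for signal and 532 nm for misprints. The binding signal reported is each triplicate's mean spot intensity after per-library min-max scaling.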
# [2] = target: HaloTag-ING2 PHD (mouse Ing2 200-280)
# How it was run: as §1
# [3] = target: anti-H3K4me3 antibody ab8580
# How it was run: as §1
# [4] = target: anti-H3K9me3 antibody ab8898
# How it was run: as §1
# [5] = peptide region: H4 8-19, peptide modifications: H4R17cit, binder concentration: 1:2,000 dilution
# [6] = peptide region: H4 8-19, peptide modifications: H4R17cit, binder concentration: 1:10,000 dilution
# [7] = peptide region: H4 8-19, peptide modifications: H4K16ac H4R17me2s, binder concentration: 1:2,000 dilution
# [8] = peptide region: H4 16-28, peptide modifications: H4R19cit H4K20me2, binder concentration: 1:2,000 dilution
# [9] = peptide region: H4 16-28, peptide modifications: H4R19cit H4K20me2, binder concentration: 1:10,000 dilution
# [10] = peptide region: H4 8-19, peptide modifications: H4R17me2a, binder concentration: 1:2,000 dilution
# [11] = peptide region: H4 8-19, peptide modifications: H4R17me2a, binder concentration: 1:10,000 dilution
# [12] = peptide region: H4 8-19, peptide modifications: H4K16ac H4R17me2a, binder concentration: 1:2,000 dilution
# [13] = peptide region: H4 8-19, peptide modifications: H4K16ac H4R17cit, binder concentration: 1:2,000 dilution
binder,measurement,setting,value
B1,peptide microarray binding signal,"[1]; peptide region: H4 8-19, peptide modifications: H4R17cit, binder concentration: 50 nM",0.0003448 ± 3.2e-06
same,peptide microarray binding signal,"[1]; peptide region: H4 8-19, peptide modifications: H4R17cit, binder concentration: 500 nM",0.000381 ± 4e-06
same,peptide microarray binding signal,"[2]; peptide region: H4 8-19, peptide modifications: H4R17cit, binder concentration: 10 nM",0.00191 ± 4e-05
same,peptide microarray binding signal,"[2]; peptide region: H4 8-19, peptide modifications: H4R17cit, binder concentration: 100 nM",0.000354 ± 4.1e-06
same,peptide microarray binding signal,[3]; [5],7.55e-05 ± 8.5e-07
same,peptide microarray binding signal,[3]; [6],0.000685 ± 1.5e-05
same,peptide microarray binding signal,[4]; [5],3.02e-05 ± 3.4e-07
same,peptide microarray binding signal,[4]; [6],0
B2,peptide microarray binding signal,"[1]; peptide region: H4 8-19, peptide modifications: H4K16ac H4R17me2s, binder concentration: 500 nM",0.000286 ± 1.8e-05
same,peptide microarray binding signal,"[2]; peptide region: H4 8-19, peptide modifications: H4K16ac H4R17me2s, binder concentration: 100 nM",0.000283 ± 5.7e-06
same,peptide microarray binding signal,[3]; [7],5.66e-05
same,peptide microarray binding signal,[4]; [7],1.51e-05 ± 1.7e-07
B3,peptide microarray binding signal,"[1]; peptide region: H4 16-28, peptide modifications: H4R19cit H4K20me2, binder concentration: 50 nM",0.00351 ± 7.6e-05
same,peptide microarray binding signal,"[1]; peptide region: H4 16-28, peptide modifications: H4R19cit H4K20me2, binder concentration: 500 nM",0.007572 ± 7.1e-05
same,peptide microarray binding signal,"[2]; peptide region: H4 16-28, peptide modifications: H4R19cit H4K20me2, binder concentration: 10 nM",0.00812 ± 0.00016
same,peptide microarray binding signal,"[2]; peptide region: H4 16-28, peptide modifications: H4R19cit H4K20me2, binder concentration: 100 nM",0.0181 ± 0.00075
same,peptide microarray binding signal,[3]; [8],0.0008306 ± 7.4e-06
same,peptide microarray binding signal,[3]; [9],0.0016
same,peptide microarray binding signal,[4]; [8],0.000483 ± 9.2e-06
same,peptide microarray binding signal,[4]; [9],0.001211 ± 1.2e-05
B4,peptide microarray binding signal,"[1]; peptide region: H4 8-19, peptide modifications: H4R17me2a, binder concentration: 50 nM",0.00395 ± 0.00035
same,peptide microarray binding signal,"[1]; peptide region: H4 8-19, peptide modifications: H4R17me2a, binder concentration: 500 nM",0.00957 ± 0.00096
same,peptide microarray binding signal,"[2]; peptide region: H4 8-19, peptide modifications: H4R17me2a, binder concentration: 10 nM",0.00358 ± 3.8e-05
same,peptide microarray binding signal,"[2]; peptide region: H4 8-19, peptide modifications: H4R17me2a, binder concentration: 100 nM",0.0085 ± 0.00064
same,peptide microarray binding signal,[3]; [10],0.00051 ± 1.5e-05
same,peptide microarray binding signal,[3]; [11],0.000913 ± 1.6e-05
same,peptide microarray binding signal,[4]; [10],0.000483 ± 1.7e-05
same,peptide microarray binding signal,[4]; [11],0.00208 ± 0.00045
B5,peptide microarray binding signal,"[1]; peptide region: H4 8-19, peptide modifications: H4K16ac H4R17me2a, binder concentration: 500 nM",0
same,peptide microarray binding signal,"[2]; peptide region: H4 8-19, peptide modifications: H4K16ac H4R17me2a, binder concentration: 100 nM",0.000283
same,peptide microarray binding signal,[3]; [12],1.89e-05 ± 2.2e-07
same,peptide microarray binding signal,[4]; [12],1.51e-05 ± 1.7e-07
B6,peptide microarray binding signal,"[1]; peptide region: H4 8-19, peptide modifications: H4K16ac H4R17cit, binder concentration: 500 nM",0.000476 ± 1.3e-05
same,peptide microarray binding signal,"[2]; peptide region: H4 8-19, peptide modifications: H4K16ac H4R17cit, binder concentration: 100 nM",7.09e-05 ± 1.5e-06
same,peptide microarray binding signal,[3]; [13],3.78e-05 ± 4.3e-07
same,peptide microarray binding signal,[4]; [13],0
